# Source: PubChem BioAssay (Tox21)
# Inconclusive results are not listed. A call without a number means that no potency is given here. Activity calls are given as the source filed them. Unless noted, calls come from the whole dose curve; as a rule, active = well fitted curve in the direction sought with a large enough effect in the repeat runs; inconclusive = weak or mixed curves; inactive = no such curve, though single readings can be large; an effect the other way counts as inactive or inconclusive.
# What was measured:
# [1] = qHTS assay to identify aromatase inhibitors - cell viability counter screen (AID 743084);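 note: cells stimulated with testosterone during compound exposure; nearly all actives have a fitted effect of over 55% in size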; note: potency is the fitted concentration of half-maximal effect
# [2] = target: Aryl hydrocarbon receptor (Homo sapiens) (UniProt P35869); test: qHTS assay to identify small molecule that activate the aryl hydrocarbon receptor (AhR) signaling pathway (AID 743085); note: nearly all actives have a fitted effect of over 15% in size; note: potency is the fitted concentration of half-maximal effect;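 for activation: HG2L7.5c1 human HepG2 liver cells with stably integrated DRE-driven firefly reporter; series mostly up to about 70 µM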
# Sequence of Aryl hydrocarbon receptor (Homo sapiens) (P35869 whole entry, looked up): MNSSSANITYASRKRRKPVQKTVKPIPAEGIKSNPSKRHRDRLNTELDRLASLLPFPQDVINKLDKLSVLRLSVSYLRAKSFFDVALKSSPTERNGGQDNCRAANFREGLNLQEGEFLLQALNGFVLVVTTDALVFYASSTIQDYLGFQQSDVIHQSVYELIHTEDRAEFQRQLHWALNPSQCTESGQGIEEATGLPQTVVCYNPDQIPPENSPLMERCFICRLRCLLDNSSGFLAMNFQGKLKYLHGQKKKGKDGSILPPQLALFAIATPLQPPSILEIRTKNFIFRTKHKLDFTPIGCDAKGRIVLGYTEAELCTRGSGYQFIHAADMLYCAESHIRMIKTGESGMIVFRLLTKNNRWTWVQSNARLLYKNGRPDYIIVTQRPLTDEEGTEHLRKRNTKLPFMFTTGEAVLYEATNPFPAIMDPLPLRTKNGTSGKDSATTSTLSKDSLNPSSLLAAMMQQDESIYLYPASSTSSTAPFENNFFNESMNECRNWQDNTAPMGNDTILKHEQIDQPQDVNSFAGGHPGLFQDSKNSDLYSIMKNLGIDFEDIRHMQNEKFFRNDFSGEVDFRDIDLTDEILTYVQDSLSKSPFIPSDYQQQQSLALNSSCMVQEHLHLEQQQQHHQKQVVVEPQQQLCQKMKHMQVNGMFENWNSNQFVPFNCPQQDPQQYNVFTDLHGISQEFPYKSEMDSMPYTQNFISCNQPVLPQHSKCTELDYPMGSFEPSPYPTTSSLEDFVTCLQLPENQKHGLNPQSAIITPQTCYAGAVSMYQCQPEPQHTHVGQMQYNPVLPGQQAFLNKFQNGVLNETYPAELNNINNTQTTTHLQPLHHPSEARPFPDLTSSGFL
# Method in brief: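 HepG2 cells (HG2L7.5c1) stably carrying a firefly luciferase reporter driven by 20 dioxin responsive elements were exposed to compound for 24 h at 37C after a 5 h settling period; luminescence rise (ONE-Glo) indicated activation.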
# [3] = qHTS assay to identify small molecule that activate the aryl hydrocarbon receptor (AhR) signaling pathway - cell viability counter screen (AID 743086); note: nearly all actives have a fitted effect of over 45% in size; note: potency is the fitted concentration of half-maximal effect
# Method in brief: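 Cytotoxicity counter screen: CellTiter-Fluor signal (30 min, 37 C) in 4000 HepG2 cells/well carrying the DRE-luciferase reporter, following 24 h compound exposure at 37 C.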
# [4] = target: Peroxisome proliferator-activated receptor gamma (Homo sapiens) (UniProt P37231); test: qHTS assay to identify small molecule agonists of the peroxisome proliferator-activated receptor gamma (PPARg) signaling pathway (AID 743094; active = well fitted activation curve with a large enough effect in the signal ratio in the repeat runs, not every such curve was filed as active; the % refers to the signal ratio)
# Sequence of Peroxisome proliferator-activated receptor gamma (Homo sapiens) (P37231 whole entry, looked up): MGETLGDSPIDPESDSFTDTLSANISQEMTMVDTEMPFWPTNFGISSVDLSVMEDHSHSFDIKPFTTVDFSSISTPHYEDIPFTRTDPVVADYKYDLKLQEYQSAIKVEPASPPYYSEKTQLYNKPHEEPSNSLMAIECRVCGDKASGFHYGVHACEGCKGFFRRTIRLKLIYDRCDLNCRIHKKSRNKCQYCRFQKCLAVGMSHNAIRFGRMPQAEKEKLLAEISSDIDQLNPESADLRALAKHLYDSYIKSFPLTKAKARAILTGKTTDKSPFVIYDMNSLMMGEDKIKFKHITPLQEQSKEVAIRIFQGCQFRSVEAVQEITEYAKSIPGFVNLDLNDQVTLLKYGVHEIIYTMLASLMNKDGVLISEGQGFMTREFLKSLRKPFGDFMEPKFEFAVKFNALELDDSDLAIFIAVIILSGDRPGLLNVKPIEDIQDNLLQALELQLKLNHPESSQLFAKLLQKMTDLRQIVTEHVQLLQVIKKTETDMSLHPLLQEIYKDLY
# Method in brief: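 Reporter activation was scored by fluorescence of cleaved LiveBLAzer B/G substrate (1 h, room temperature) in PPARg-bla HEK293H cells previously treated 17 h at 37C with DMSO-dissolved compounds.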
# [5] = qHTS assay to identify small molecule antagonists of the peroxisome proliferator-activated receptor gamma (PPARg) signaling pathway - cell viability counter screen (AID 743194); note: nearly all actives have a fitted effect of over 55% in size; note: potency is the fitted concentration of half-maximal effect
# Method in brief: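 Viability was measured as CellTiter-Glo luminescence in GeneBLAzer PPARg UAS-bla HEK293H cells. These cells had been exposed 17 h at 37 C to compounds together with rosiglitazone at 50 nM final, with the beta-lactamase readout taken in the same wells.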
# [6] = qHTS assay for small molecule agonists of the antioxidant response element (ARE) signaling pathway (AID 743202; active = well fitted activation curve with a large enough effect in the signal ratio in the repeat runs, not every such curve was filed as active; the % refers to the signal ratio; note: potency is the fitted concentration of half-maximal effect)
# Method in brief: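 Beta-lactamase reporter activity, read as fluorescence intensity, reflects ARE/Nrf2 pathway induction in HepG2 cells after 16 h compound exposure at 37 C; substrate loading was 2 h at room temperature.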
# [7] = qHTS assay for small molecule agonists of the antioxidant response element (ARE) signaling pathway - cell viability counter screen (AID 743203; calls by dose curve; note: nearly all actives have a fitted effect of over 55% in size; note: potency is the fitted concentration of half-maximal effect)
# Method in brief: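 Viability counter screen: stably transfected ARE-bla HepG2 line, 16 hrs compound exposure at 37C/5% CO2, ATP-based CellTiter-Glo luminescence measured in the reporter wells.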
# [8] = qHTS assay for small molecule activators of the heat shock response signaling pathway - cell viability counter screen (AID 743209); note: nearly all actives have a fitted effect of over 50% in size; note: potency is the fitted concentration of half-maximal effect
# Method in brief: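 Viability of HSE-bla HeLa cells is measured with CellTiter-Glo in the wells already used for the reporter read. Compound exposure lasts 5 h at 37 C, and luminescence is read after 30 min at room temperature.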
# [9] = qHTS assay for small molecule activators of the heat shock response signaling pathway (AID 743210; active = well fitted activation curve with a large enough effect in the signal ratio in the repeat runs, with a control signal flat, not every such curve was filed as active; the % refers to the signal ratio; note: potency is the fitted concentration of half-maximal effect;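 for activation: HeLa cells with beta-lactamase reporter driven by heat shock elements; series mostly up to about 63 µM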)
# Method in brief: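 Fluorescence from a cleaved B/G FRET substrate (2.5 h, room temp) reports HSE-driven beta-lactamase in HeLa cells treated 5 h at 37 C with DMSO-dissolved compounds.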
# [10] = target: Peroxisome proliferator-activated receptor gamma (Homo sapiens) (UniProt P37231); test: qHTS assay to identify small molecule antagonists of the peroxisome proliferator-activated receptor gamma (PPARg) signaling pathway (AID 743191; calls by dose curve; note: series mostly up to about 63 µM; nearly all actives have a fitted effect of over 30% in size)
# Method in brief: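 Beta-lactamase reporter under UAS control in HEK293H PPARg-bla cells; compound treatment 17 h at 37C. Read-out: fluorescence intensity after 1 h room-temperature incubation with LiveBLAzer B/G FRET substrate.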
Compound,Potency [1],Potency [2],Potency [3],Potency [4],Potency [5],Potency [6],Potency [7],Potency [8],Potency [9],Potency [10]
N#CCc1ccc(Cl)cc1Cl,inactive,inactive,inactive,inactive,inactive,inactive,inactive,inactive,inactive,–
C=CC(C)(CCC=C(C)C)OC(=O)CC(C)C (stereo not drawn),inactive,inactive,inactive,inactive,inactive,–,inactive,inactive,inactive,–
O=C(OC(=O)c1ccccc1)c1ccccc1,inactive,inactive,inactive,inactive,inactive,inactive,inactive,inactive,inactive,–
C=C(C)CCCC(C)CCO (stereo not drawn),inactive,inactive,inactive,inactive,inactive,–,–,inactive,inactive,–
CC1=Nc2ccc3ccccc3c2C1(C)C,inactive,inactive,54.5 µM (active),inactive,inactive,–,inactive,inactive,–,–
CO[C@]1(NC(=O)CSC(F)F)C(=O)N2C(C(=O)O)=C(CSc3nnnn3CCO)CO[C@H]21,inactive,inactive,inactive,inactive,inactive,inactive,inactive,inactive,inactive,–
C=CC(=O)[O-].C=CC(=O)[O-].[Zn+2],inactive,inactive,inactive,inactive,inactive,–,inactive,inactive,–,–
COc1ccccc1Oc1c(NS(=O)(=O)c2ccc(C(C)(C)C)cc2)nc(-c2ncccn2)nc1OCCO,inactive,inactive,inactive,inactive,inactive,–,inactive,inactive,–,–
COC(=O)CS,inactive,inactive,inactive,inactive,inactive,inactive,inactive,–,inactive,–
CC=C(Cl)Cl,inactive,inactive,inactive,inactive,inactive,inactive,inactive,inactive,inactive,–
CN(C)CCC=C1c2ccccc2C=Cc2ccccc21,inactive,inactive,inactive,inactive,inactive,–,inactive,inactive,–,–
C=C(C)C(=O)OCCOCCOC(=O)C(=C)C,inactive,inactive,inactive,inactive,inactive,–,inactive,inactive,inactive,–
O=C=Nc1ccc(Cl)c(Cl)c1,inactive,47.8 µM (active),inactive,inactive,inactive,–,inactive,inactive,inactive,–
Cc1cscn1,inactive,inactive,inactive,inactive,inactive,inactive,inactive,inactive,inactive,–
CCOC(=O)c1ccc(OCCN2C[C@H](O)[C@@H](O)[C@H](O)[C@H]2CO)cc1,inactive,inactive,inactive,inactive,inactive,inactive,inactive,inactive,inactive,–
CCOC(=O)/C=C/C(=O)OCC,inactive,inactive,inactive,inactive,inactive,–,inactive,inactive,inactive,–
C=C1c2cccc(O)c2C(O)=C2C(=O)[C@]3(O)C(O)=C(C(N)=O)C(=O)[C@@H](N(C)C)[C@@H]3[C@@H](O)[C@H]12,inactive,inactive,inactive,inactive,inactive,inactive,inactive,inactive,inactive,–
CC1(C)[C@@H](OC(=O)CCC(=O)O)CC[C@]2(C)[C@H]3C(=O)C=C4[C@@H]5C[C@@](C)(C(=O)O)CC[C@]5(C)CC[C@@]4(C)[C@]3(C)CC[C@@H]12,inactive,inactive,inactive,inactive,inactive,26.6 µM (active),inactive,–,inactive,–
CC(=O)c1ccc([N+](=O)[O-])cc1,inactive,inactive,inactive,inactive,inactive,inactive,inactive,inactive,inactive,–
COc1ccccc1N1CCN(CC(O)COc2cccc3ccccc23)CC1 (stereo not drawn),inactive,29.8 µM (active),inactive,inactive,inactive,–,inactive,inactive,–,–

Compound,Potency [1],Potency [2],Potency [3],Potency [4],Potency [5],Potency [6],Potency [7],Potency [8],Potency [9],Potency [10]
O=C(/C=C/c1ccccc1)OCCc1ccccc1,inactive,inactive,inactive,inactive,inactive,–,inactive,inactive,inactive,–
C=COCC(C)C,inactive,inactive,inactive,inactive,–,inactive,inactive,inactive,inactive,–
CN1C(=O)c2ccccc2C1=O,inactive,inactive,inactive,inactive,–,–,inactive,–,–,–
CO/N=C(/C(=O)N[C@@H]1C(=O)N2C(C(=O)O)=C(COC(N)=O)CS[C@H]12)c1ccco1,inactive,inactive,inactive,inactive,inactive,–,inactive,inactive,–,–
C=C1C[C@@]23CC[C@H]4[C@@](C)(CCC[C@@]4(C)C(=O)O[C@@H]4O[C@H](CO)[C@@H](O)[C@H](O)[C@H]4O)[C@@H]2CC[C@]1(O[C@@H]1O[C@H](CO)[C@@H](O)[C@H](O[C@@H]2O[C@H](CO)[C@@H](O)[C@H](O)[C@H]2O)[C@H]1O[C@@H]1O[C@H](CO)[C@@H](O)[C@H](O)[C@H]1O)C3,inactive,inactive,inactive,inactive,inactive,inactive,inactive,inactive,inactive,–
COc1ccccc1N1CCN(CCCCNC(=O)c2ccc(-c3ccc(C(C)=O)cc3)cc2)CC1,inactive,inactive,inactive,inactive,inactive,–,inactive,inactive,inactive,–
Nc1ncnc2c1ncn2[C@H]1CC[C@@H](CO)O1,inactive,inactive,inactive,inactive,inactive,inactive,inactive,inactive,inactive,–
O=C(O)CCC(=O)C(=O)O,inactive,inactive,inactive,inactive,inactive,inactive,inactive,inactive,inactive,–
O[C@@H]1CO[C@H]2[C@@H]1OC[C@@H]2O,inactive,inactive,inactive,inactive,inactive,inactive,inactive,inactive,inactive,–
C[C@H]1c2cccc(O)c2C(O)=C2C(=O)[C@]3(O)C(O)=C(C(N)=O)C(=O)[C@@H](N(C)C)[C@@H]3[C@@H](O)[C@@H]21,inactive,inactive,inactive,inactive,inactive,–,inactive,inactive,–,–
CC/C=C1/OC(=O)c2ccccc21,inactive,inactive,inactive,inactive,inactive,inactive,inactive,inactive,inactive,–
CCOc1cccc(-n2cc(C(=O)N3CCN(c4cc(C(=O)O)c5ccccc5c4)CC3)nc2-c2ccc(C)cc2)c1,inactive,inactive,inactive,–,18.6 µM (active),9.25 µM (active),–,inactive,–,–
CC1(CN2CCC(n3c(=O)[nH]c4ccccc43)CC2)OCc2ccccc2-n2cccc21 (stereo not drawn),inactive,inactive,inactive,–,–,–,33.5 µM (active),inactive,inactive,–
CCOC(=O)c1ccc(C#Cc2ccc3c(c2)C(C)(C)CCS3)nc1,inactive,inactive,inactive,–,inactive,26.6 µM (active),inactive,inactive,–,–
CCC(OCCCOC)OC(C)=O (stereo not drawn),inactive,inactive,inactive,–,inactive,inactive,inactive,inactive,inactive,–
CCOC(=O)c1ccc(I)cc1,inactive,inactive,–,inactive,inactive,inactive,inactive,inactive,inactive,inactive
CCCCCCCCCCC(=O)O,inactive,inactive,inactive,–,inactive,–,inactive,inactive,inactive,–
CCC(=O)C1CC(C(C)C)CC=C1C (stereo not drawn),inactive,inactive,–,inactive,inactive,inactive,inactive,inactive,inactive,inactive
Cc1ccc(Cl)c(Nc2ccccc2C(=O)O)c1Cl,inactive,inactive,inactive,–,inactive,inactive,inactive,–,inactive,–
OC[C@H]1O[C@@H](n2cnc3c(=S)nc[nH]c32)[C@H](O)[C@@H]1O,inactive,inactive,inactive,–,3.76 µM (active),3.35 µM (active),2.66 µM (active),inactive,inactive,–

Compound,Potency [1],Potency [2],Potency [3],Potency [4],Potency [5],Potency [6],Potency [7],Potency [8],Potency [9],Potency [10]
CCCCCCNC(=O)n1cc(F)c(=O)[nH]c1=O,inactive,inactive,inactive,–,inactive,–,inactive,inactive,inactive,–
CN1CCCC(n2nc(Cc3ccc(Cl)cc3)c3ccccc3c2=O)CC1 (stereo not drawn),inactive,inactive,inactive,inactive,–,–,29.8 µM (active),inactive,inactive,–
Nc1ccc(N=Nc2ccccc2)c(N)c1,30 µM (active),30 µM (active),26.7 µM (active),inactive,–,–,inactive,inactive,–,–
CCC(C)COC(=O)CC(C)C (stereo not drawn),inactive,inactive,inactive,–,–,–,inactive,inactive,inactive,inactive
CCOC(=O)c1ccccc1C(=C1C=C(Br)C(=O)C(Br)=C1)c1cc(Br)c(O)c(Br)c1,inactive,inactive,inactive,–,–,–,inactive,–,–,–
CCCCCCCCOc1ccc(C(=O)O)cc1,inactive,inactive,inactive,–,inactive,–,inactive,–,–,–
CCCCCC#CC(=O)OC,inactive,inactive,–,inactive,inactive,inactive,inactive,inactive,inactive,inactive
CCN(CC)CCNC(=O)COc1ccc(OC)cc1,inactive,inactive,–,inactive,inactive,inactive,inactive,inactive,–,inactive
Oc1cccc(Nc2ccccc2)c1,inactive,inactive,inactive,–,inactive,–,inactive,inactive,inactive,–
CCCCCC[C@@H](O)C/C=C\CCCCCCCC(=O)OCC(O)CO (stereo partly drawn),inactive,inactive,–,inactive,inactive,inactive,inactive,inactive,–,inactive
CC(C)(O)c1ccc(CNC(=O)c2cccnc2Oc2ccc3nonc3c2)cc1,inactive,inactive,inactive,–,inactive,–,inactive,inactive,inactive,–
CCOC(=O)C1=C(C)NC(C)=C(C(=O)OC)C1c1cccc(Cl)c1Cl (stereo not drawn),inactive,1.88 µM (active),inactive,–,inactive,–,–,inactive,–,–
CCCCCCCCN,inactive,inactive,–,inactive,inactive,inactive,inactive,inactive,inactive,inactive
CCCCCCCCCCCCCCN(CCO)CCO,43.3 µM (active),inactive,inactive,–,43.6 µM (active),–,61.1 µM (active),24.5 µM (active),–,–
Cc1cc(C)cc(N)c1,inactive,inactive,inactive,–,inactive,inactive,inactive,inactive,inactive,inactive
C[C@@H](CN(C)C)CN1c2ccccc2Sc2ccccc21,inactive,inactive,inactive,inactive,–,–,inactive,inactive,inactive,–
CC(C)=CCC1C(=O)N(c2ccccc2)N(c2ccccc2)C1=O,inactive,inactive,inactive,–,inactive,1.88 µM (active),inactive,inactive,28.7 µM (active),–
N#CCCN(CCO)CCO,inactive,inactive,inactive,–,inactive,–,inactive,inactive,inactive,–
